# Legend:
# Test in all cases: DAPPL (digital affinity profiling via proximity ligation, sequencing); 10 mM Tris-HCl pH 7.5, 50 mM NaCl, 1 mM DTT, 4% glycerol, room temperature, 30 min; GST-TFs on glutathione beads, 16-mer random dsDNA library, 0.1% formaldehyde crosslink after washing; high values mean tight binding
# Settings in all cases: protein: recombinant; tags: N-terminal GST; dsDNA, one strand shown
# ELK4 = target: T1, ELK4 (Homo sapiens, UniProt P28324-2 1-405)
# T1 sequence: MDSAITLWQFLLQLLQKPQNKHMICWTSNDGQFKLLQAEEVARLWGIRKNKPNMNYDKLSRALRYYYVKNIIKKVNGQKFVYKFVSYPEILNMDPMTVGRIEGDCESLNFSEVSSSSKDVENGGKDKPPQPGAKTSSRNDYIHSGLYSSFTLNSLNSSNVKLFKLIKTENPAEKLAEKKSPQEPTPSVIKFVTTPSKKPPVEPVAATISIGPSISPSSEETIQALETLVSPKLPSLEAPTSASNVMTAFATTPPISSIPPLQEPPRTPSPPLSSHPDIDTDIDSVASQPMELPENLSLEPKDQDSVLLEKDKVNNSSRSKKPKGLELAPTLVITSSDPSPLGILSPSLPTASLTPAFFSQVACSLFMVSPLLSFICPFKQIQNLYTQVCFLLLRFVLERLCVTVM
# Method in brief: (§1)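 Yeast served to express human transcription factors as GST fusions, which were then captured on glutathione beads and labelled with DNA barcodes. Pooled with a tag-only sample, they were incubated with 200 nmole of a 16-mer random double-stranded DNA library for 30 min at room temperature in Tris/NaCl/DTT/glycerol buffer, washed, crosslinked with 0.1% formaldehyde, ligated by proximity, amplified by PCR and sequenced. Dividing each hexamer's read frequency for a factor by its frequency for the tag-only sample gives the binding signal.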
# ETV2 = target: T2, ETV2 (Homo sapiens, UniProt O00321 1-342)
# T2 sequence: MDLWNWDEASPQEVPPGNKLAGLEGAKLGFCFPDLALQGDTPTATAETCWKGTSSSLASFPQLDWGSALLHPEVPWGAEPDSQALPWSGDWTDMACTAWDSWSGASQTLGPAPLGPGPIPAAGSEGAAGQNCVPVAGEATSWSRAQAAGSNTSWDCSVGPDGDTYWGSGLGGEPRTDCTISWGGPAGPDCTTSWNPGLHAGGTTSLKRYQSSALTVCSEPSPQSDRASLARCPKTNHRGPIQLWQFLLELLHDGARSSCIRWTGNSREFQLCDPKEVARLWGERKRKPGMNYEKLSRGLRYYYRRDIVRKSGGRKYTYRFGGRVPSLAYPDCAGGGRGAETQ
# Method in brief: as §1
# ELF3 = target: T3, ELF3 (Homo sapiens, UniProt P78545 1-371)
# T3 sequence: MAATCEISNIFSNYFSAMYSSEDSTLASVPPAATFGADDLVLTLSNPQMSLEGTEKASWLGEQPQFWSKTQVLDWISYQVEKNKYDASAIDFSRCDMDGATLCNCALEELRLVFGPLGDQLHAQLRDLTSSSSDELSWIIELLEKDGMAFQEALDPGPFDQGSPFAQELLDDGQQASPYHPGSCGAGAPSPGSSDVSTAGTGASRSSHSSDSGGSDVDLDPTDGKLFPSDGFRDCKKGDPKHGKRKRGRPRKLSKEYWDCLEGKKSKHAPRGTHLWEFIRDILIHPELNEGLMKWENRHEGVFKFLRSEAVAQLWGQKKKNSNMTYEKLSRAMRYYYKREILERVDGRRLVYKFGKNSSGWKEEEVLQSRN
# Method in brief: as §1
# ETV1 = ETV1 (Homo sapiens, UniProt P50549 1-477)
# Method in brief: as §1
# ERF = target: T4, ERF (Homo sapiens, UniProt P50548 1-548)
# T4 sequence: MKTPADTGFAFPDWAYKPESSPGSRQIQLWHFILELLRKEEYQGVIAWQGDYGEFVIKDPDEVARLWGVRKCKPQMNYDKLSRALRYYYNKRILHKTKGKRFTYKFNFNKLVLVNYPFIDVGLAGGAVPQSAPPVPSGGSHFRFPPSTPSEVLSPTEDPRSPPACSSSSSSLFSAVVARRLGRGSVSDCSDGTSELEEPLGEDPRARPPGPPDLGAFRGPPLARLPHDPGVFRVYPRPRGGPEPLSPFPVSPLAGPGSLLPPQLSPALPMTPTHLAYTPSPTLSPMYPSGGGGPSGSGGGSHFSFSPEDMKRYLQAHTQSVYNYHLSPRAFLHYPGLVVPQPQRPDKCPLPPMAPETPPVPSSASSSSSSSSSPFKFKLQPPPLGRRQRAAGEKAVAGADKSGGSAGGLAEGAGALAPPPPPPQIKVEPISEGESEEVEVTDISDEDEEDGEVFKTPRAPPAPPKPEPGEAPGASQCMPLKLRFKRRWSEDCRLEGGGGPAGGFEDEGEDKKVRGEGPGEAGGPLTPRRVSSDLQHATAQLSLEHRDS
# Method in brief: as §1
# ETV3L = target: T5, ETV3L (Homo sapiens, UniProt Q6ZN32 1-361)
# T5 sequence: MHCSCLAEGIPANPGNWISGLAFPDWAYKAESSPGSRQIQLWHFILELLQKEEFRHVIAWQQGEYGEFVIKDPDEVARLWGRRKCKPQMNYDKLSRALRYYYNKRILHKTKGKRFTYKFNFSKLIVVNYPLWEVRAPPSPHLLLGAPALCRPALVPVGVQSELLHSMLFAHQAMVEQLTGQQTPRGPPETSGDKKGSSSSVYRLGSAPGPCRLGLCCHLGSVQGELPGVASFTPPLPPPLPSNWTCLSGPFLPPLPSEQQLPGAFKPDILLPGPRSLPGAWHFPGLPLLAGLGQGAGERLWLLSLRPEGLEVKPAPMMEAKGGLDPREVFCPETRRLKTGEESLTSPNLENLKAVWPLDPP
# Method in brief: as §1
# ETS2 = target: T6, ETS2 (Homo sapiens, UniProt P15036 1-469)
# T6 sequence: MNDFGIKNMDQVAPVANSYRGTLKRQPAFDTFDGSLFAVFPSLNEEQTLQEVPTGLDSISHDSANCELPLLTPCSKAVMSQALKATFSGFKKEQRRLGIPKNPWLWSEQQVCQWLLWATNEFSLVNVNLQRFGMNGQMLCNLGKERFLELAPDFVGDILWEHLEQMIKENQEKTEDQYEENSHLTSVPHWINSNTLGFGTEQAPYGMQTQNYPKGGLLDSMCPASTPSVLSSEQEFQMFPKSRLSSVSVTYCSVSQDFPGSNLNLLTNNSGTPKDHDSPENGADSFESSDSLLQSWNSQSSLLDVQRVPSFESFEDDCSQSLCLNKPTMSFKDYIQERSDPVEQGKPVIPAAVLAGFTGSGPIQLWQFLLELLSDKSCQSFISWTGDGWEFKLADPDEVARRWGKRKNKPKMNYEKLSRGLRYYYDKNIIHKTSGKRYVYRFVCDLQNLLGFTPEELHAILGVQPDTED
# Method in brief: as §1
# ETV7 = target: T7, ETV7 (Homo sapiens, UniProt Q9Y603 1-341)
# T7 sequence: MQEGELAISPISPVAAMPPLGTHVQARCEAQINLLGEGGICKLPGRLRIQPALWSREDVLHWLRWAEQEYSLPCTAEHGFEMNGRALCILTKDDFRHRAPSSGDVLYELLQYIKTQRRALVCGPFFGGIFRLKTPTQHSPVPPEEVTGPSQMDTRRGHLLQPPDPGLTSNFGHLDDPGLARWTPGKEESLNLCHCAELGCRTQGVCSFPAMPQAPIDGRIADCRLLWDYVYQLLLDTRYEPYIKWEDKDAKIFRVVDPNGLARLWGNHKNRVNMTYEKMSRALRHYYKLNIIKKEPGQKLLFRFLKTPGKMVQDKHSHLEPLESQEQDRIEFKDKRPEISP
# Method in brief: as §1
# ETV3 = target: T8, ETV3 (Homo sapiens, UniProt P41162-2 1-143)
# T8 sequence: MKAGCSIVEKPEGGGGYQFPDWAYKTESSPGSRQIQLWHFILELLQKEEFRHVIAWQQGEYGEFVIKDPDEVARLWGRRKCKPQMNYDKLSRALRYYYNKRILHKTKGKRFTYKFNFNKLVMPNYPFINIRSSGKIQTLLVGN
# Method in brief: as §1
# ETV6 = ETV6 (Homo sapiens, UniProt P41212 1-452)
# Method in brief: as §1
# ETV6, sequence (P41212 whole entry): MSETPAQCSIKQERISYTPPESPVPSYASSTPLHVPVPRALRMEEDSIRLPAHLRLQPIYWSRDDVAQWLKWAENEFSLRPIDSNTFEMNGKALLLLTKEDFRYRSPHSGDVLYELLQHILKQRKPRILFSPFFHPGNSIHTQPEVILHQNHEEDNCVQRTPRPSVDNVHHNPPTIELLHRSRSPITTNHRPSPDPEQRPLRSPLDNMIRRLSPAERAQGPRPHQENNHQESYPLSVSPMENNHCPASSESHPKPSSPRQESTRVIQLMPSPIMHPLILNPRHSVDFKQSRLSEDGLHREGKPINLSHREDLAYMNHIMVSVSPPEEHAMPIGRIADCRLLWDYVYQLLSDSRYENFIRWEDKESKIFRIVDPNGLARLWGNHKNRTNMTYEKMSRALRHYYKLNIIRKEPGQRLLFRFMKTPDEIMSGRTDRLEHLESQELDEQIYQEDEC
# ETV1, sequence (P50549 whole entry): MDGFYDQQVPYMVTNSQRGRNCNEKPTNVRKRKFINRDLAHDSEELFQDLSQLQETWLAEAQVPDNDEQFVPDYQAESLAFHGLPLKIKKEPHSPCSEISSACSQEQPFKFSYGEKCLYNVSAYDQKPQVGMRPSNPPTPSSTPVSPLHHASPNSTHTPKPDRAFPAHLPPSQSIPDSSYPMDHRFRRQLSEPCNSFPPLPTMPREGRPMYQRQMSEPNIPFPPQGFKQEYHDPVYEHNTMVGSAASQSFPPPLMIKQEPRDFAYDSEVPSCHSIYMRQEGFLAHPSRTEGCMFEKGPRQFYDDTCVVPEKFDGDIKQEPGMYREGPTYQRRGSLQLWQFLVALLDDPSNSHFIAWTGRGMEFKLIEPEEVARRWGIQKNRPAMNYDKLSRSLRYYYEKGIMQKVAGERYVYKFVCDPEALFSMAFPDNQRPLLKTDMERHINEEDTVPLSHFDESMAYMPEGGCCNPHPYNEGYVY
sequence,measurement,setting,value
GCTGGT,binding signal,ELK4,"1.45 fold enrichment (6-mer frequency, TF over GST control)"
same,binding signal,ETV2,"1.1 fold enrichment (6-mer frequency, TF over GST control)"
same,binding signal,ELF3,"1.16 fold enrichment (6-mer frequency, TF over GST control)"
same,binding signal,ETV1,"1.02 fold enrichment (6-mer frequency, TF over GST control)"
same,binding signal,ERF,"1.14 fold enrichment (6-mer frequency, TF over GST control)"
same,binding signal,ETV3L,"1.19 fold enrichment (6-mer frequency, TF over GST control)"
same,binding signal,ETS2,"1.17 fold enrichment (6-mer frequency, TF over GST control)"
same,binding signal,ETV7,"1.17 fold enrichment (6-mer frequency, TF over GST control)"
same,binding signal,ETV3,"1.29 fold enrichment (6-mer frequency, TF over GST control)"
same,binding signal,ETV6,"1.13 fold enrichment (6-mer frequency, TF over GST control)"
